The values that follow come from PMC7862700, “An all-to-all approach to the identification of sequence-specific readers for epigenetic DNA modifications on cytosine”.

What all share (experiment): DAPPL (digital affinity profiling via proximity ligation, sequencing); 10 mM Tris-HCl pH 7.5, 50 mM NaCl, 1 mM DTT, 4% glycerol, room temperature, 30 min; GST-TFs on glutathione beads, 16-mer random dsDNA library, 0.1% formaldehyde crosslink after washing; high values mean tight binding
One experiment has as its target T1, FEV (Homo sapiens, UniProt Q99581 1-238).
T1 sequence: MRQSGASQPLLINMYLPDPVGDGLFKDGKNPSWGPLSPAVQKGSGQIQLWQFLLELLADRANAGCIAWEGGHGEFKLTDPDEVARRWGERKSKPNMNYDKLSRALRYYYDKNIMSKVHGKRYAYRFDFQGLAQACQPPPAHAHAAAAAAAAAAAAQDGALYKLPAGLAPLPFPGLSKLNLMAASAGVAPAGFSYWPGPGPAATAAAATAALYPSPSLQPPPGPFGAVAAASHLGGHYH
Conditions: protein: recombinant; tags: N-terminal GST; dsDNA, one strand shown. Put shortly:
(§1)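 Beads coated with glutathione captured GST-fused human transcription factors that had been expressed in yeast, and the factors were then given DNA barcodes and pooled with a tag-only sample. The pools were incubated with 200 nmole of a random double-stranded 16-mer DNA library in Tris/NaCl/DTT/glycerol buffer for 30 min at room temperature, washed, crosslinked with 0.1% formaldehyde and proximity-ligated with BsaI/T4 ligase at 37 °C for 1 h. PCR amplification and Illumina NextSeq500 sequencing came last. Binding signal is each hexamer's read frequency for a factor divided by its frequency for the tag-only sample.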

For the next experiment, the target named is ETV5 (Homo sapiens, UniProt P41161 1-510). The conditions noted are these: protein: recombinant; tags: N-terminal GST; dsDNA, one strand shown. Put shortly: as §1
Another experiment deals with HSF1 (Homo sapiens, UniProt Q00613 1-529). Conditions: protein: recombinant; tags: N-terminal GST; chain copies: 3; dsDNA, one strand shown. Put shortly: as §1
The target in another experiment is T2, SPIC (Homo sapiens, UniProt Q8N5J4 1-248).
T2 sequence: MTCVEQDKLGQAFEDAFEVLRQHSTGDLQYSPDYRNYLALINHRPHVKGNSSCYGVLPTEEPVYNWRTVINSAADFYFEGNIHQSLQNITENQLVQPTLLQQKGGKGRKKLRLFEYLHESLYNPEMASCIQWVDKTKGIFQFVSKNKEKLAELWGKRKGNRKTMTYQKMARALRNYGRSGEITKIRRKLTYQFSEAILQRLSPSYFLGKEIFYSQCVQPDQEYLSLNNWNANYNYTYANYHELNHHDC
Conditions: protein: recombinant; tags: N-terminal GST; dsDNA, one strand shown. The method in brief: as §1

For the next experiment, the target named is ELF4 (Homo sapiens, UniProt Q99607 1-663). The conditions noted are these: protein: recombinant; tags: N-terminal GST; dsDNA, one strand shown. The method in brief: as §1
The next experiment concerns the target T3, ELK4 (Homo sapiens, UniProt P28324-2 1-405).
T3 sequence: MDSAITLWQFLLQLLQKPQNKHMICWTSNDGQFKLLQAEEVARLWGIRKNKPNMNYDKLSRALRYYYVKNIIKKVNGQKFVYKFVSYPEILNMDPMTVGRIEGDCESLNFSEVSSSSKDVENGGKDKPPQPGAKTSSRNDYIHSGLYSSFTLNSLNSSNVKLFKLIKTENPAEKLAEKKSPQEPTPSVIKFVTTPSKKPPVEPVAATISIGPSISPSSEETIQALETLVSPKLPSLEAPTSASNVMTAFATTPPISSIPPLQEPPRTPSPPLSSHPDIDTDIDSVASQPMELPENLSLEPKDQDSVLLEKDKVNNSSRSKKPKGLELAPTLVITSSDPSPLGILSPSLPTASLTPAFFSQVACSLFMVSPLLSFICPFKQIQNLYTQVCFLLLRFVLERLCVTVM
Conditions: protein: recombinant; tags: N-terminal GST; dsDNA, one strand shown. The method in brief:
as §1

The target of a further experiment is T4, ETV2 (Homo sapiens, UniProt O00321 1-342).
T4 sequence: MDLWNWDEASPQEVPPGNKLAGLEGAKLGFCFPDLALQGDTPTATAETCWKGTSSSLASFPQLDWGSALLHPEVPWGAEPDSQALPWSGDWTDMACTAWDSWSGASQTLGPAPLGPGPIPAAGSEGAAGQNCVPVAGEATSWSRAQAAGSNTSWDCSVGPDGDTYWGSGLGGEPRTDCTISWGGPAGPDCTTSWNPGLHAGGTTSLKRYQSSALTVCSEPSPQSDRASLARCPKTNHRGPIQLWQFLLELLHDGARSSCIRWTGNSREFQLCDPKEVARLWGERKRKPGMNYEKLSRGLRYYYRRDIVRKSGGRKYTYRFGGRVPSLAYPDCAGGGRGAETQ
Conditions: protein: recombinant; tags: N-terminal GST; dsDNA, one strand shown. Put shortly: as §1

A further experiment has as its target T5, ELF3 (Homo sapiens, UniProt P78545 1-371).
T5 sequence: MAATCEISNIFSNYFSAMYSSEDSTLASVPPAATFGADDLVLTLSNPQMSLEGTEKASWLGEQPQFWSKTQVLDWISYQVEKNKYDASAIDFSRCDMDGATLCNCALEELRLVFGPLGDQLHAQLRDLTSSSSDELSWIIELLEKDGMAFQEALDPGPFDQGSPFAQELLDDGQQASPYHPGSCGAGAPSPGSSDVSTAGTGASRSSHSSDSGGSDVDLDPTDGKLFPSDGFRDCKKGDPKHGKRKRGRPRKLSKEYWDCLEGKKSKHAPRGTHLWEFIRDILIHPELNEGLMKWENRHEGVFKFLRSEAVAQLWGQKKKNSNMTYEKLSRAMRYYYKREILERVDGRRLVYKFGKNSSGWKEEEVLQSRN
Conditions: protein: recombinant; tags: N-terminal GST; dsDNA, one strand shown. Put shortly: as §1

For the next experiment, the target named is CRX (Homo sapiens, UniProt O43186 1-299). Conditions: protein: recombinant; tags: N-terminal GST; dsDNA, one strand shown. Put shortly: as §1
A further experiment has as its target ETV1 (Homo sapiens, UniProt P50549 1-477). The conditions noted are these: protein: recombinant; tags: N-terminal GST; dsDNA, one strand shown. The method in brief:
as §1

The next experiment has as its target T6, ERF (Homo sapiens, UniProt P50548 1-548).
T6 sequence: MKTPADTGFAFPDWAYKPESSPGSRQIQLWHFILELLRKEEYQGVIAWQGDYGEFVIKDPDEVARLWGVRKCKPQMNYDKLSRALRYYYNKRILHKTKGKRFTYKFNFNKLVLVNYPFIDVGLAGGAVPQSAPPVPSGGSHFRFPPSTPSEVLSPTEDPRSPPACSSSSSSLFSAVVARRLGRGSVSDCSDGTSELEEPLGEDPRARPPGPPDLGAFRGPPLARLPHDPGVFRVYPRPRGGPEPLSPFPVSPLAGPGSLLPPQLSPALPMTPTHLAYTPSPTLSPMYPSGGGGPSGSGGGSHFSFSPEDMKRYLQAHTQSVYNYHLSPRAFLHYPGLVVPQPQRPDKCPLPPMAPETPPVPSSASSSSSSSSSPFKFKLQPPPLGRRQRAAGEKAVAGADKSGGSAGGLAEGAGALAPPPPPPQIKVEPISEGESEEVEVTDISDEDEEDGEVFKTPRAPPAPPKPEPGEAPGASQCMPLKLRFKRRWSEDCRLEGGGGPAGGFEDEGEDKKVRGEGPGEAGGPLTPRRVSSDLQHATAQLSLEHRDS
The conditions noted are these: protein: recombinant; tags: N-terminal GST; dsDNA, one strand shown. The method in brief: as §1

The next experiment has as its target T7, ETV3L (Homo sapiens, UniProt Q6ZN32 1-361).
T7 sequence: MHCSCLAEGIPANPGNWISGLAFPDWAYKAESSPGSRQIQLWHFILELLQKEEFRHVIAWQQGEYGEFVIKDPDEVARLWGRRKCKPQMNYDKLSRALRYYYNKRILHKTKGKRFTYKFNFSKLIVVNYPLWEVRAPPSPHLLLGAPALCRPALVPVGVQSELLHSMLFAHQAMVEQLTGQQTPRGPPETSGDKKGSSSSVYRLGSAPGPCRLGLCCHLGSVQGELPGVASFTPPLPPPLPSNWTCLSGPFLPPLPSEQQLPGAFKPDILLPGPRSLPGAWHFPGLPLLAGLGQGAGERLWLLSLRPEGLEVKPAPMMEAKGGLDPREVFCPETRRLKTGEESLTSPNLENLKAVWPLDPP
The conditions noted are these: protein: recombinant; tags: N-terminal GST; dsDNA, one strand shown. The method in brief: as §1

The target in the next experiment is T8, ETS2 (Homo sapiens, UniProt P15036 1-469).
T8 sequence: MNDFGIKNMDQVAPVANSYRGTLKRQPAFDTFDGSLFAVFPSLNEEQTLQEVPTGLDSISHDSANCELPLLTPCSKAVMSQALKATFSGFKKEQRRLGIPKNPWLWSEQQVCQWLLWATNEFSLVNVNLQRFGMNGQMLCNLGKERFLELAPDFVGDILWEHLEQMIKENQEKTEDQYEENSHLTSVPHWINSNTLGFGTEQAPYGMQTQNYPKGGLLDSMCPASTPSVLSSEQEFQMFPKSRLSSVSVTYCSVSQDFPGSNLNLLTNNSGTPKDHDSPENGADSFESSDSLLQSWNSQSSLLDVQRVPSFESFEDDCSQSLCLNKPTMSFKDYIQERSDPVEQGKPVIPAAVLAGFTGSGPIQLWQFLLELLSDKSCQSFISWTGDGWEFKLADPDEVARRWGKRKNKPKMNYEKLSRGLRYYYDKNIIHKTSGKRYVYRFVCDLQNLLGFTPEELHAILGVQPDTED
Conditions: protein: recombinant; tags: N-terminal GST; dsDNA, one strand shown. Put shortly:
as §1

The next experiment concerns the target T9, SPDEF (Homo sapiens, UniProt O95238 1-335).
T9 sequence: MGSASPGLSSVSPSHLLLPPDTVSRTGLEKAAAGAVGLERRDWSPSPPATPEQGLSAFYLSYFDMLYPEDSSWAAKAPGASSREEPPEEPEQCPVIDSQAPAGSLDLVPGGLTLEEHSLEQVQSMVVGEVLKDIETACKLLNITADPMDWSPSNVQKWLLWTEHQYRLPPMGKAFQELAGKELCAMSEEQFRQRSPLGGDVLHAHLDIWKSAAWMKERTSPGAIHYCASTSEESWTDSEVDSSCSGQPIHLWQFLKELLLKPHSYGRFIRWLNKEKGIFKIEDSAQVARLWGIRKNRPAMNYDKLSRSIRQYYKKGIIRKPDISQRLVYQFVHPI
Conditions: protein: recombinant; tags: N-terminal GST; dsDNA, one strand shown. The method in brief:
as §1

The target of a further experiment is T10, ETV7 (Homo sapiens, UniProt Q9Y603 1-341).
T10 sequence: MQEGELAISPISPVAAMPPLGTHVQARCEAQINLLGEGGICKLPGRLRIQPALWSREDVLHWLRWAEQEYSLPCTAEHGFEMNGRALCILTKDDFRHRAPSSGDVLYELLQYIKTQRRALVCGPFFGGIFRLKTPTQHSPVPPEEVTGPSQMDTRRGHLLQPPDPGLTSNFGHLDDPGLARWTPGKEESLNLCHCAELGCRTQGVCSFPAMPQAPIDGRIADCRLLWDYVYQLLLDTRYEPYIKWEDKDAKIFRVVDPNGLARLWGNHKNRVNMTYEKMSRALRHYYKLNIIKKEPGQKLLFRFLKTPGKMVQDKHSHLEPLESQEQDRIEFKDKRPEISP
Conditions: protein: recombinant; tags: N-terminal GST; dsDNA, one strand shown. The method in brief:
as §1

The target in the next experiment is T11, ELF5 (Homo sapiens, UniProt Q9UKW6-2 1-255).
T11 sequence: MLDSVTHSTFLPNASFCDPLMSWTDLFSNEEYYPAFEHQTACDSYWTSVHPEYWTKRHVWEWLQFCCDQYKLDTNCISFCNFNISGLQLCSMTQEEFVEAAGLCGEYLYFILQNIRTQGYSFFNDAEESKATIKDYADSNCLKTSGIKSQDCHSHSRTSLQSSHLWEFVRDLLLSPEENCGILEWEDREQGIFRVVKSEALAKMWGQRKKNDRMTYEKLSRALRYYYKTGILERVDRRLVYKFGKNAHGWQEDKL
Conditions: protein: recombinant; tags: N-terminal GST; dsDNA, one strand shown. Put shortly:
as §1

The next experiment concerns the target T12, ETV3 (Homo sapiens, UniProt P41162-2 1-143).
T12 sequence: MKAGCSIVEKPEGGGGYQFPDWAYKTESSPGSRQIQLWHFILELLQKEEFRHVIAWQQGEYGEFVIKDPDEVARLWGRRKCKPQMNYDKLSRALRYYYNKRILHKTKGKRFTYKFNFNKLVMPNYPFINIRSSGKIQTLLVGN
The conditions noted are these: protein: recombinant; tags: N-terminal GST; dsDNA, one strand shown. Put shortly: as §1

The target in a further experiment is ETV6 (Homo sapiens, UniProt P41212 1-452). Conditions: protein: recombinant; tags: N-terminal GST; dsDNA, one strand shown. The method in brief: as §1
Sequence of ETV6 (P41212 whole entry): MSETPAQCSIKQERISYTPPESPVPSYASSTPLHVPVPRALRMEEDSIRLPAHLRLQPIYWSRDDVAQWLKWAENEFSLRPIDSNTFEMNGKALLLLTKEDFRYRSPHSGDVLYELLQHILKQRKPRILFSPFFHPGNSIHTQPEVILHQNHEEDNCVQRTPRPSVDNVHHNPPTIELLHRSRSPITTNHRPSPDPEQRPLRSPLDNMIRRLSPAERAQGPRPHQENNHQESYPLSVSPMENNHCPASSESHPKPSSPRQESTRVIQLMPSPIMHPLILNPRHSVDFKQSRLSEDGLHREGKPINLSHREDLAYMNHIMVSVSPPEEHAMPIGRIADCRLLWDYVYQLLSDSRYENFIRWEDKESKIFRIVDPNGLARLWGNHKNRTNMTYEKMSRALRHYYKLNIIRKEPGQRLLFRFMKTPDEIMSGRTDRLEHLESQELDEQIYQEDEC

Sequence of CRX (O43186 whole entry): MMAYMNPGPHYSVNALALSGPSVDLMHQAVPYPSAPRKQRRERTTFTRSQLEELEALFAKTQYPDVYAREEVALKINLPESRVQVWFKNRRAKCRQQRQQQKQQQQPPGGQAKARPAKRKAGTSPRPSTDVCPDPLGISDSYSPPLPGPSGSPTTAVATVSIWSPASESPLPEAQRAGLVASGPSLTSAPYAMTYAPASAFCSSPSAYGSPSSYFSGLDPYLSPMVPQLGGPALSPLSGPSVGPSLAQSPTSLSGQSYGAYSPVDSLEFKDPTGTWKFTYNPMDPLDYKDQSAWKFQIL
Sequence of ETV5 (P41161 whole entry): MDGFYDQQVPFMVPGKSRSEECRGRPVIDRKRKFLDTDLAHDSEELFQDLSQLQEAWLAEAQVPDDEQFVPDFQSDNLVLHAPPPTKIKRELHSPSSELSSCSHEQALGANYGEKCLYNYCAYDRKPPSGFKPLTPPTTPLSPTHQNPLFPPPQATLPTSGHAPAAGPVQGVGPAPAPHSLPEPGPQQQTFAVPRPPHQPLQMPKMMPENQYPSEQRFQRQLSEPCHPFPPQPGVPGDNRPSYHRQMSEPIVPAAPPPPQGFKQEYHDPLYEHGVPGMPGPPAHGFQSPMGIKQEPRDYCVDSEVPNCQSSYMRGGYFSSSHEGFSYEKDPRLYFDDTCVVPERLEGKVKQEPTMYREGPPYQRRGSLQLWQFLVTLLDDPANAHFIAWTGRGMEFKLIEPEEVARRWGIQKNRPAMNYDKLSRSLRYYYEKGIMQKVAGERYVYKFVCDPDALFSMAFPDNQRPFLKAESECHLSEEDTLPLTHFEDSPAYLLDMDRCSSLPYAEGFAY
Sequence of ETV1 (P50549 whole entry): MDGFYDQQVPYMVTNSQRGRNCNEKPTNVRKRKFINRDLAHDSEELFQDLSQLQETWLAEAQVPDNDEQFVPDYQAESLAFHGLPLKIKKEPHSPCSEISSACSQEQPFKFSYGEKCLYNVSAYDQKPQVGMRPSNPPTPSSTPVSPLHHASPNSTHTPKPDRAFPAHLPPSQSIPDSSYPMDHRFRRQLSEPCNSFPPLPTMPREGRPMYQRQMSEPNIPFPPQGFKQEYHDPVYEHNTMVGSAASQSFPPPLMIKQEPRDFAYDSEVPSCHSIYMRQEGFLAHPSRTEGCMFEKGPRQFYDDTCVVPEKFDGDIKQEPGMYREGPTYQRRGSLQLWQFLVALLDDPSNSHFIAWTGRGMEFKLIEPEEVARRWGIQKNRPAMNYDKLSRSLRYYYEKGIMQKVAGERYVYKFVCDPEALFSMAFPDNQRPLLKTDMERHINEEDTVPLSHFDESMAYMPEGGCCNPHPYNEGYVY
Sequence of ELF4 (Q99607 whole entry): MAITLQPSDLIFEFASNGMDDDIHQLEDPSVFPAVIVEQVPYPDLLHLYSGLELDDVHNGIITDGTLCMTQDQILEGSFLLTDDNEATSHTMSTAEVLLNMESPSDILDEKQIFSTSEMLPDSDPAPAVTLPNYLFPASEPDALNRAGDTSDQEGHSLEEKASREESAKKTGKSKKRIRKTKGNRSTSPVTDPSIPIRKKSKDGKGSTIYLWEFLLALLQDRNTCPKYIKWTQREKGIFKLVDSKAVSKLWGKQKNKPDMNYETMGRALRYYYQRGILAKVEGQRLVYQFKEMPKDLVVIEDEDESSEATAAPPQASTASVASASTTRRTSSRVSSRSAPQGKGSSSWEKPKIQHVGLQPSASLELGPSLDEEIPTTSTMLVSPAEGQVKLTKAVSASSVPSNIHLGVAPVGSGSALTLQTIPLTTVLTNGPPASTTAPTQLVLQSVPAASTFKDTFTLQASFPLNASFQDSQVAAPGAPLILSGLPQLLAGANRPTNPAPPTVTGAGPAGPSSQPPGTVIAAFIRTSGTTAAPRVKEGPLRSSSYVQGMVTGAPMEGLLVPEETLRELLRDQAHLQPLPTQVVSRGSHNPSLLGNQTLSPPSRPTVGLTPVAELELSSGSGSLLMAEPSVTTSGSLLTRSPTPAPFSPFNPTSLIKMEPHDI
Sequence of HSF1 (Q00613 whole entry): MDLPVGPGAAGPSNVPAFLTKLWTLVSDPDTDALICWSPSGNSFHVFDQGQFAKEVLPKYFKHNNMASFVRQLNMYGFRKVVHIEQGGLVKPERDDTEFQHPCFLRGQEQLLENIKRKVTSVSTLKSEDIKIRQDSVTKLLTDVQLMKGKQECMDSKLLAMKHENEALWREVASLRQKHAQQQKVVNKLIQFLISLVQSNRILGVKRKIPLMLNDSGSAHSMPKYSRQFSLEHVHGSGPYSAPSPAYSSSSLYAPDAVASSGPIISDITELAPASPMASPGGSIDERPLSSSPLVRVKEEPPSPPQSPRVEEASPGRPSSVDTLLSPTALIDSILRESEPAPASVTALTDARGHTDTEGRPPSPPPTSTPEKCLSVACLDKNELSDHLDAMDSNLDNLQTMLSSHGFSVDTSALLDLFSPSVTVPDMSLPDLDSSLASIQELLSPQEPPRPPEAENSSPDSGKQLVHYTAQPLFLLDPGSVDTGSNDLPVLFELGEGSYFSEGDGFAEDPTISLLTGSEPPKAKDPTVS

Consider AATAAA, for which the binding signal with FEV is 1.22 fold enrichment (6-mer frequency, TF over GST control); in the experiment with ETV5, 1.31 fold enrichment (6-mer frequency, TF over GST control); in the experiment with HSF1 it was 1.42 fold enrichment (6-mer frequency, TF over GST control); with SPIC it was 1.26 fold enrichment (6-mer frequency, TF over GST control); with ELF4, 1.29 fold enrichment (6-mer frequency, TF over GST control); in the experiment with ELK4 it was 1.28 fold enrichment (6-mer frequency, TF over GST control). The binding signal with ETV2 is 1.21 fold enrichment (6-mer frequency, TF over GST control); with ELF3, 1.31 fold enrichment (6-mer frequency, TF over GST control); with CRX it was 1.57 fold enrichment (6-mer frequency, TF over GST control); with ETV1, 1.23 fold enrichment (6-mer frequency, TF over GST control); with ERF it was 1.29 fold enrichment (6-mer frequency, TF over GST control); in the experiment with ETV3L, 1.29 fold enrichment (6-mer frequency, TF over GST control). Further, the binding signal with ETS2 was 1.31 fold enrichment (6-mer frequency, TF over GST control); with SPDEF, 1.22 fold enrichment (6-mer frequency, TF over GST control); in the experiment with ETV7 it was 1.24 fold enrichment (6-mer frequency, TF over GST control); with ELF5, 1.2 fold enrichment (6-mer frequency, TF over GST control); with ETV3, 1.18 fold enrichment (6-mer frequency, TF over GST control); with ETV6, 1.34 fold enrichment (6-mer frequency, TF over GST control).
